# PubChem BioAssay (EPA / NIEHS)
# Results filed as inconclusive are left out. The source made the active and inactive calls. The calls were made as follows: active = hit-call score of the fitted dose curve at least 0.9, where 1 is the maximum; inconclusive = response in the unintended direction; inactive = score below 0.9.
# Biological target: Cellular tumor antigen p53 (Homo sapiens) (UniProt P04637)
# Assay: TOX21_p53_BLA_p4_ratio: Tox21 HCT-116 p53 Agonism Beta-lactamase Assay, Ratio, Phase 4 (AID 2283601)
# Summary of the method: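 HCT116 cells carrying an inducible beta-lactamase reporter were plated at 4000 cells/well, rested 5 h, then exposed to compounds in DMSO (217-fold dilution) for 16 h at 37C. CCF4-AM substrate was loaded 2 h at room temperature; 460/530 nm emission ratio scored gain-of-signal versus DMSO.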
# Cellular tumor antigen p53 (Homo sapiens), sequence (P04637 whole entry, looked up): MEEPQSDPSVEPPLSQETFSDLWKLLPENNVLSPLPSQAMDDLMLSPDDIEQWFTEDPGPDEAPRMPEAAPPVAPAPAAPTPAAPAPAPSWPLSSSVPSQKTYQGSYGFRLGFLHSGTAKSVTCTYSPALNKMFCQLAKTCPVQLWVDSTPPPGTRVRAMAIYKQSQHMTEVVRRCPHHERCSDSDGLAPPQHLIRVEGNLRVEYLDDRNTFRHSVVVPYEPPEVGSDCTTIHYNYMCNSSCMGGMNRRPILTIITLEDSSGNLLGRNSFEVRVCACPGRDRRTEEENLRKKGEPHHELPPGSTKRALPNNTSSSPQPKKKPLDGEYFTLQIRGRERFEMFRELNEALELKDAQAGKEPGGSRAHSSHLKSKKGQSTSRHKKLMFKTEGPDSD
row,Structure (SMILES),outcome
1,FC(F)(F)c1ccccc1,inactive
2,CC(C)(CCl)c1ccccc1,inactive
3,CC(=O)OCC(=O)[C@@]1(O)CC[C@H]2[C@@H]3C[C@H](C)C4=CC(=O)C=C[C@]4(C)[C@H]3[C@@H](O)C[C@@]21C,inactive
4,CCCCC(=O)O[C@]1(C(=O)CO)CC[C@H]2[C@@H]3CCC4=CC(=O)CC[C@]4(C)[C@H]3[C@@H](O)C[C@@]21C,inactive
5,CC1CCCCN1CCCOC(=O)c1ccccc1 (stereo not drawn),inactive
6,CCOC(=O)C(C)(C)C,inactive
7,CCc1ccc(Br)cc1,inactive
8,CCC=C1OC(=O)c2ccccc21,inactive
9,C=CC(=O)NC(C)C,inactive
10,CN1C(C(=O)Nc2ccccn2)C(=O)c2sc(Cl)cc2S1(=O)=O (stereo not drawn),inactive
11,CCCCOC(=O)C(=O)OCCCC,inactive
12,C=CCCCCCCCCCCC,inactive
13,Cc1c(O)cc2c(c1C)O[C@](C)(CCC[C@H](C)CCC[C@H](C)CCCC(C)C)CC2,inactive
14,CCC(=O)OC(OP(=O)(CCCCc1ccccc1)CC(=O)N1C[C@H](C2CCCCC2)C[C@H]1C(=O)O)C(C)C (stereo partly drawn),inactive
15,CCCCCCCCCCCC[N+](C)(C)CCCS(=O)(=O)[O-],inactive
16,CCCC(=O)Nc1ncnc2c1ncn2[C@@H]1O[C@@H]2COP(=O)(O)O[C@H]2[C@H]1OC(=O)CCC,inactive
17,CC(C)(C)N(CCO)CCO,inactive
18,CCCCNc1c(C(=O)OCC)c(C)nc2c1cnn2CC,inactive
